Source: PubChem BioAssay
TDP1 cell CPT – growth inhibition of DT40 Tdp1-/-;hTDP1 cells with camptothecin (screen for TDP1 inhibitors); 12% of 420,000 active; AID 686979; Potency, µM (series often up to 46.2 µM), hits mostly inhibitors; chicken DT40 Tdp1-/-;hTDP1 cells + 20 nM CPT, ATP luminescence, 48 h; note: nearly all actives have a fitted effect of over 55% in size
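Chicken DT40 Tdp1-/- cells complemented with human TDP1, 400 cells/well, exposed to compounds plus 20 nM camptothecin for at least 48 h at 37 C; viability read as ATP content by CellTiter-Glo luminescence.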
ASM inhibitor – inhibitors of human secretory acid sphingomyelinase. placental ASM, HMU-PC fluorogenic substrate, 60 min. AID 504937. Potency, µM (top dose mostly 57.5 µM), most hits filed as inhibitors. 0.006% of 340,000 active
Target sequence (P17405 47-631 limits assumed): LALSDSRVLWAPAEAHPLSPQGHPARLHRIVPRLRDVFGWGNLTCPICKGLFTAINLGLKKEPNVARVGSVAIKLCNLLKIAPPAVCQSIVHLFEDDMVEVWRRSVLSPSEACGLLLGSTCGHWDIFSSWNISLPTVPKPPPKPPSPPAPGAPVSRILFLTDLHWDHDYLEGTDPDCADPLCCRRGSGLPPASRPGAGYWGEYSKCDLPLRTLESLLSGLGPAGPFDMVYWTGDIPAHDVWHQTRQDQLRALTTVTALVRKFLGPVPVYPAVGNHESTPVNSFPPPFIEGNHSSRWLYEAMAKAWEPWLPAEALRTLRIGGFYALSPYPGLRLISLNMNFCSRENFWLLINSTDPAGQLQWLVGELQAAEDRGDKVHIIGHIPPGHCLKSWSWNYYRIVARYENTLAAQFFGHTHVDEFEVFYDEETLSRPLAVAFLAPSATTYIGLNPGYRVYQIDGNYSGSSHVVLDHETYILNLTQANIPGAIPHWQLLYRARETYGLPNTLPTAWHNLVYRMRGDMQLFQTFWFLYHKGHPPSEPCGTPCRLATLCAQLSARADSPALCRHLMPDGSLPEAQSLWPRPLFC
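HMU-PC0 cleavage (9 uM final) by human placental ASM, 60 min at 37 °C following 10 min compound exposure at RT; stopped at pH 10, fluorescence Ex 386/Em 447 nm.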
TDP1 cell noCPT – qHTS for Inhibitors of human tyrosyl-DNA phosphodiesterase 1 (TDP1): qHTS in cells in absence of CPT. DT40 Tdp1-/- hTDP1 cells, no CPT, ATP luminescence, 48 h. Potency, µM (series often up to 46.2 µM), most hits filed as inhibitors. 15% of 420,000 active. AID 686978, 2013; note: nearly all actives have a fitted effect of over 55% in size
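Luminescent ATP content (CellTiter-Glo) served as the growth readout. Knockout chicken DT40 cells expressing human TDP1 were exposed to compounds without camptothecin for a minimum 48 hr at 37 °C.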
IL1B secr inh – inhibitors of inflammasome signaling (IL-1 beta secretion); 4.7% of 360,000 active; activity change, % at 57.5 µM; AID 743279; THP-1 LPS/ATP IL-1B secretion, AlphaLISA, 16 h; stronger effect = lower value; in the data active = activity change below about -50%; inconclusive = mostly about -30% to -49%
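Secreted IL-1B measured by AlphaLISA bead assay after 16 h compound exposure of THP-1 cells; compounds (final up to 57.5 uM) added 1 h before LPS (250 ng/mL) and ATP (1.25 mM) stimulation; lower signal means less secretion.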
HepG2 viability – kills HepG2 cells in TGF-b inhibitor counter-screen. HepG2 CAGA-GFP viability, ATP luminescence, 18 h. Potency, µM (highest dose often 46.1 µM), usual class: cytotoxic. 0.76% of 410,000 active. AID 588856
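CellTiter-Glo luminescence gave cytotoxicity after 18 hours at 37 degrees C. The cells were HepG2 CAGA-GFP in 1% FBS DMEM, stimulated with 500 pg/mL TGF-beta after compound addition. %Activity was normalised to no-cell wells (complete cell-killing) and DMSO (no toxicity), and curves were fitted and classified.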
TGFb inhibitor – blocks TGF-b signaling. Potency, µM (highest dose often 46.1 µM), actives largely listed as inhibitors. AID 588855. 1.2% of 410,000 active. HepG2 CAGA-GFP TGF-b/SMAD3 reporter, GFP fluorescence, 18 h; TGF-beta stimulated, 500 pg/mL final; note: nearly all actives have a fitted effect of over 65% in size
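TGF-beta reporter screen: HEPG2 CAGA-GFP, 1% FBS, 500 pg/mL TGF-beta final, 18 h; per-cell GFP summed per well; curves fitted and categorized by class.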
Hits are given with their value; – = inactive; ? = inconclusive; · = not tested or not shown; [ ] = dose if it differs, or a comment. Rows were chosen to be rich in hits. Some 19% of all compounds tested hit in one or more screens of this group. Unless noted, calls come from the whole dose curve; as a rule, active = well fitted curve in the direction sought with a large enough effect; inconclusive = small, poorly fitted or top-dose-only effect, or another doubt; inactive = no such curve, though single readings can be large; an effect the other way counts as inactive or inconclusive.

SMILES	TDP1 cell CPT	ASM inhibitor	TDP1 cell noCPT	IL1B secr inh	HepG2 viability	TGFb inhibitor
COc1cc(/C=N/N=C2/C(=O)Nc3ccccc32)ccc1O	–	–	–	?	–	–
CC(=O)Nc1ccc(S(=O)(=O)NCCc2csc3nc(-c4cccc(C)c4)nn23)cc1	?	·	21µM	·	–	?
CCn1c2ccccc2c2nnc(SCC(N)=O)nc21	–	–	–	–	–	–
CCC(=O)Nc1cccc(C2=NN(c3ccccc3)C(c3ccc(OC)cc3)C2)c1 (stereo unspecified)	–	–	?	–	–	–
CCOc1ccc(/C=C/c2nc3ccccc3n2S(=O)(=O)c2cccc(Cl)c2)cc1	7.3µM	·	6.5µM	·	–	–
CCSc1nnc(-c2sc3nnc(-c4ccccc4)c(-c4ccccc4)c3c2N)o1	13µM	–	23µM	?	–	–
Cc1ccoc1C(=O)Nc1cccc2ccccc12	9.2µM	–	21µM	–	–	–
Cc1ccc2c(c1)N(C(=O)CCC(=O)NCc1cccc(Cl)c1)CC(C)O2 (stereo unspecified)	?	–	16.4µM	?	–	–
CCOC(=O)N1CCN(c2nc(-c3cccs3)nc3ccccc23)CC1	23µM	–	15µM	?	–	?
Cc1nn(-c2ccc(F)cc2)c(Cl)c1C(=O)N(C)CC(=O)Nc1cccc(F)c1	?	–	15µM	-52	–	–
CC1=C(C(=O)N(C)C)CC(CC(=O)NCCCN(C)C)C(=O)N1Cc1ccc(F)cc1 (stereo unspecified)	–	·	–	–	–	–
CCCCN1C(=O)C(NC(C)=O)c2cc(Br)ccc21 (stereo unspecified)	?	–	21µM	–	–	–
COc1cc(C=C2C(=O)C=CC2=O)ccc1O	0.16µM	·	0.26µM	-113	·	·
CCCCN(C(=O)c1cccc(S(=O)(=O)N2CC(C)OC(C)C2)c1)c1c(N)n(CC(C)C)c(=O)[nH]c1=O (stereo unspecified)	–	–	–	–	–	–
OCCN1CCN(c2nc(-c3ccccc3)c3cc(Cl)ccc3n2)CC1	?	–	23µM	-52	–	?
Cc1ccc2c(c1)nnn2C1CCN(CC(=O)Nc2ccc(F)cc2)CC1	?	–	21µM	?	–	–
Cc1ccc(NC(=O)C(=O)NCC(c2cccnc2)N2CCN(c3ccccc3F)CC2)cc1Cl (stereo unspecified)	20.6µM	·	23.1µM	·	–	–
C=Cc1ccc(Cn2c(=O)cc(C)c3c(C)nn(-c4ccccc4)c32)cc1	–	·	–	·	–	–
Cc1ccc(C(=O)C2CCN(CC(=O)NC3CCCC3)CC2)cc1	–	–	–	–	–	–
COc1cc(/C=N/NC2=NS(=O)(=O)c3ccccc32)cc(OC)c1OC	–	–	–	–	–	–
CCN(c1ccccc1)S(=O)(=O)c1ccc(F)c(C(=O)O)c1	–	–	–	–	–	–
COc1ccc(OC)c(-c2ccnc(-n3ncc(C(=O)N4CCN(CCO)CC4)c3C3CC3)n2)c1	–	·	–	·	·	·
CCCS(=O)(=O)c1cnc(C2COc3ccccc3O2)nc1N (stereo unspecified)	?	–	16µM	–	–	–
CCN(Cc1ccccc1)C(=O)Cn1c(=O)n(-c2ccc(C)c(C)c2)c(=O)c2c(C)c(C)sc21	21µM	·	?	·	–	?
CCOC(=O)N/N=C(C)/C=C/c1ccccc1	0.37µM	–	0.082µM	–	–	–
SMILES	TDP1 cell CPT	ASM inhibitor	TDP1 cell noCPT	IL1B secr inh	HepG2 viability	TGFb inhibitor
O=S1(=O)c2ccccc2N(Cc2ccccc2Cl)c2ccccc21	?	·	?	·	–	–
COc1ccc(N2CCN(c3c4c(nc5nncn35)CCC4)CC2)cc1	8.2µM	·	8.2µM	·	–	·
CCN(CC)C(=O)Cn1c(=O)n(Cc2ccc(F)cc2)c(=O)c2sccc21	9.2µM	–	?	–	–	–
COc1ccc(S(=O)(=O)N2CCCCC2)cc1NS(=O)(=O)c1ccc(CNC(C)=O)cc1	–	–	–	–	–	–
CC(C)OCCCNc1ccc(N2C(=O)CCCC2=O)cc1[N+](=O)[O-]	–	–	–	–	–	–
Cc1nn(C)c(C)c1CCNC(=O)Nc1ccccc1C(F)(F)F	–	·	–	·	–	–
O=C(Nc1ccc([N+](=O)[O-])cc1Cl)c1ccccc1O	3.2µM	·	3.2µM	·	–	?
CCCC(C(=O)NCC1CCCO1)N(Cc1ccccc1)C(=O)CNS(=O)(=O)c1ccccc1 (stereo unspecified)	?	–	–	–	–	–
CC(=O)c1c(C)[nH]c(C(=O)N2CCN(c3ccc(F)cc3)CC2)c1C	14µM	–	?	–	–	–
O=C(CN1CCCCCCC1)Nc1ccc(Cl)cc1Cl	–	–	?	–	–	–
Cc1cc(O)c(-c2cc(C(=O)Nc3ccc(S(=O)(=O)N4CCOCC4)cc3)[nH]n2)cc1C	?	?	18µM	-105	–	?
CC1CCCCC12NC(=O)N(CC(=O)N1CCN(S(=O)(=O)c3ccc4c(c3)CCC4)CC1)C2=O (stereo unspecified)	?	–	?	–	–	–
Cc1ccc(-c2noc(C3CCCN(S(=O)(=O)c4ccc(S(=O)(=O)N(C)C)cc4)C3)n2)o1 (stereo unspecified)	–	–	?	–	–	–
CCN(CC)C1Oc2cc3c(cc2C(c2cccc(OC)c2O)C1C)OCO3 (stereo unspecified)	?	–	23.1µM	–	–	?
Cc1csc(NC(=O)[C@@H](NC(=O)c2ccccc2)C(C)C)n1	?	–	8.2µM	–	–	–
Cc1cc(=O)c2cc(C(=O)Nc3ccc(F)cc3)ccc2[nH]1	–	·	–	·	–	–
O=C(COC(=O)CNC(=O)C1CCCCC1)NC1CC1	–	·	–	·	–	–
CCOC(=O)c1ccc(N(C(=O)c2ccccc2)c2ccccc2)cc1	–	·	?	·	–	?
CCc1nc2c(OCc3ccc(C(=O)OC)cc3)cccn2c1N(C)C(=O)CC(C)C	?	·	?	–	–	–
COc1ccccc1-n1c(-c2ccccc2)c[nH]c1=S	18µM	–	16µM	–	–	–
COc1ccc(N(CC(=O)Nc2ccc(Cl)cc2)S(=O)(=O)c2c(C)n[nH]c2C)cc1	?	–	–	–	–	?
CCOC(=O)N1CCN(C(=O)CN(c2ccc(C)cc2)S(=O)(=O)c2c(C)noc2C)CC1	–	–	–	–	–	–
Cc1ccc(C)c2sc(NC(=O)c3ccc(N4CCCCC4)c([N+](=O)[O-])c3)nc12	?	–	23µM	?	–	–
CCOc1ccc2[nH]c(=O)c(CN(CCc3ccccc3)C(=O)N3CCCC3)cc2c1	13µM	–	?	–	–	–
